# Experimental data reported in the supplement of paper PMC4466140.
# Target: AgAbp1
# Test: SPOT peptide array binding signal intensity (averaged, normalized) (arbitrary units (background-subtracted, floor 0; scale differs between SH3 domains)); higher = stronger binding of the SH3 domain to the peptide
# Experimental: (§1)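 GST-tagged SH3 domains from S. cerevisiae (Sc), A. gossypii (Ag), C. albicans (Ca) and S. pombe (Sp) were incubated at 10 ug/ml overnight at 4 C on cellulose SPOT membranes carrying 292 synthetic 15-mer peptides mined from the S. cerevisiae proteome (cysteines replaced by serines). Binding was detected with anti-GST antibody, HRP secondary and chemiluminescence, quantified with Genespotter, and reported as normalized spot intensities averaged over biological replicates.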
row,Binder,SPOT peptide array binding signal intensity
1,NHSRSLFSLPGNQQS,31

# Target: AgBbc1
# Test: as above
# Experimental: as §1
row,Binder,SPOT peptide array binding signal intensity
1,NHSRSLFSLPGNQQS,21.5

# Target: AgBem1-D1
# Test: as above
# Experimental: as §1
row,Binder,SPOT peptide array binding signal intensity
1,NHSRSLFSLPGNQQS,96.5

# Target: AgBzz1-D1
# Test: as above
# Experimental: as §1
row,Binder,SPOT peptide array binding signal intensity
1,NHSRSLFSLPGNQQS,38

# Target: AgBzz1-D2
# Test: as above
# Experimental: as §1
row,Binder,SPOT peptide array binding signal intensity
1,NHSRSLFSLPGNQQS,20.5

# Target: AgCyk3
# Test: as above
# Experimental: as §1
row,Binder,SPOT peptide array binding signal intensity
1,NHSRSLFSLPGNQQS,1

# Target: AgFus1
# Test: as above
# Experimental: as §1
row,Binder,SPOT peptide array binding signal intensity
1,NHSRSLFSLPGNQQS,786

# Target: AgHof1
# Test: as above
# Experimental: as §1
row,Binder,SPOT peptide array binding signal intensity
1,NHSRSLFSLPGNQQS,58.8

# Target: AgHse1
# Test: as above
# Experimental: as §1
row,Binder,SPOT peptide array binding signal intensity
1,NHSRSLFSLPGNQQS,2350

# Target: AgLsb1
# Test: as above
# Experimental: as §1
row,Binder,SPOT peptide array binding signal intensity
1,NHSRSLFSLPGNQQS,246

# Target: AgLsb4
# Test: as above
# Experimental: as §1
row,Binder,SPOT peptide array binding signal intensity
1,NHSRSLFSLPGNQQS,45

# Target: AgMyo5
# Test: as above
# Experimental: as §1
row,Binder,SPOT peptide array binding signal intensity
1,NHSRSLFSLPGNQQS,44.5

# Target: AgNbp2
# Test: as above
# Experimental: as §1
row,Binder,SPOT peptide array binding signal intensity
1,NHSRSLFSLPGNQQS,44

# Target: AgRvs167
# Test: as above
# Experimental: as §1
row,Binder,SPOT peptide array binding signal intensity
1,NHSRSLFSLPGNQQS,14

# Target: AgSho1
# Test: as above
# Experimental: as §1
row,Binder,SPOT peptide array binding signal intensity
1,NHSRSLFSLPGNQQS,64

# Target: AgSla1-D1-D2
# Test: as above
# Experimental: as §1
row,Binder,SPOT peptide array binding signal intensity
1,NHSRSLFSLPGNQQS,58.5

# Target: AgSla1-D3
# Test: as above
# Experimental: as §1
row,Binder,SPOT peptide array binding signal intensity
1,NHSRSLFSLPGNQQS,13.5

# Target: CaAbp1-D1
# Test: as above
# Experimental: as §1
row,Binder,SPOT peptide array binding signal intensity
1,NHSRSLFSLPGNQQS,266

# Target: CaAbp1-D2
# Test: as above
# Experimental: as §1
row,Binder,SPOT peptide array binding signal intensity
1,NHSRSLFSLPGNQQS,430

# Target: CaBbc1
# Test: as above
# Experimental: as §1
row,Binder,SPOT peptide array binding signal intensity
1,NHSRSLFSLPGNQQS,111

# Target: CaBem1-D1
# Test: as above
# Experimental: as §1
row,Binder,SPOT peptide array binding signal intensity
1,NHSRSLFSLPGNQQS,27

# Target: CaBzz1-D1
# Test: as above
# Experimental: as §1
row,Binder,SPOT peptide array binding signal intensity
1,NHSRSLFSLPGNQQS,5.5

# Target: CaBzz1-D2
# Test: as above
# Experimental: as §1
row,Binder,SPOT peptide array binding signal intensity
1,NHSRSLFSLPGNQQS,31

# Target: CaCyk3
# Test: as above
# Experimental: as §1
row,Binder,SPOT peptide array binding signal intensity
1,NHSRSLFSLPGNQQS,1.5

# Target: CaFus1
# Test: as above
# Experimental: as §1
row,Binder,SPOT peptide array binding signal intensity
1,NHSRSLFSLPGNQQS,1930

# Target: CaHof1
# Test: as above
# Experimental: as §1
row,Binder,SPOT peptide array binding signal intensity
1,NHSRSLFSLPGNQQS,0.25

# Target: CaHse1
# Test: as above
# Experimental: as §1
row,Binder,SPOT peptide array binding signal intensity
1,NHSRSLFSLPGNQQS,296

# Target: CaLsb1
# Test: as above
# Experimental: as §1
row,Binder,SPOT peptide array binding signal intensity
1,NHSRSLFSLPGNQQS,2

# Target: CaLsb4
# Test: as above
# Experimental: as §1
row,Binder,SPOT peptide array binding signal intensity
1,NHSRSLFSLPGNQQS,≤ 0

# Target: CaMyo5
# Test: as above
# Experimental: as §1
row,Binder,SPOT peptide array binding signal intensity
1,NHSRSLFSLPGNQQS,85.2

# Target: CaNbp2
# Test: as above
# Experimental: as §1
row,Binder,SPOT peptide array binding signal intensity
1,NHSRSLFSLPGNQQS,358

# Target: CaRvs167
# Test: as above
# Experimental: as §1
row,Binder,SPOT peptide array binding signal intensity
1,NHSRSLFSLPGNQQS,54.7

# Target: CaRvs167-3
# Test: as above
# Experimental: as §1
row,Binder,SPOT peptide array binding signal intensity
1,NHSRSLFSLPGNQQS,70.5

# Target: CaSho1
# Test: as above
# Experimental: as §1
row,Binder,SPOT peptide array binding signal intensity
1,NHSRSLFSLPGNQQS,838

# Target: CaSla1-D1-D2
# Test: as above
# Experimental: as §1
row,Binder,SPOT peptide array binding signal intensity
1,NHSRSLFSLPGNQQS,25.5

# Target: CaSla1-D3
# Test: as above
# Experimental: as §1
row,Binder,SPOT peptide array binding signal intensity
1,NHSRSLFSLPGNQQS,23.8

# Target: ScAbp1
# Test: as above
# Experimental: as §1
row,Binder,SPOT peptide array binding signal intensity
1,NHSRSLFSLPGNQQS,48
